# An excerpt weighted towards active compounds, which were near 6.5% of everything screened.
# Autofluor 339: intrinsic fluorescence of library compounds, ex339/em460 – biochemical, MLSMR library, data from DPM-DC assay, artefact control, profiling panel. compound autofluorescence, ex339/em460 nm, NADH buffer; hits give high values; 1 = no-compound wells, NADH background. fluorescence fold increase at 10 µM. 65,000 tested, 5.5% active. AID 709;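 active means at 10 µM, mean starting fluorescence two-fold or more over control wells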;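 further: signal is the first read of a kinetic run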
# DPM-DC inhibit: blocks S. pneumoniae diphosphomevalonate decarboxylase. 65,000 tested, 0.49% active. purified DPM-DC, PK/LDH coupled NADH fluorescence. calls only at 10 µM;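 active means the 320 compounds with the highest percent inhibition in the single-dose primary screen, excluding strongly autofluorescent ones, cut at about 32% in these data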;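 further: kinetic rate of NADH fluorescence loss reporting ADP formed by the decarboxylase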
# NADH coupling: blocks coupling enzymes of NAD/NADH assays; coupled PK/LDH NADH assays, four targets; IC50, µM (doses to about 10 µM), inactives show top-dose inhibition; 65,000 tested, 0.02% active;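 active means single-dose screening hits from any of four coupled enzyme assays that gave an IC50 when retested across doses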;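 further: the DPM-DC format reads NADH fluorescence rather than 340 nm absorbance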
# Abs 340nm: compound absorbs light at 340 nm; compound absorbance at 340 nm, fold over control; fold change at 10 µM; 65,000 tested, under 10 active; AID 708;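 active means at 10 µM dose, initial 340 nm absorbance at least 2 fold that of control wells; inactive means change under 2 fold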;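 further: initial absorbance extrapolated from kinetic A340 decline of NADH oxidation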
# MK inhibit: S. pneumoniae mevalonate kinase inhibition | purified MK, PK/LDH-coupled NADH absorbance 340 nm | inhibition, % at 10 µM | 65,000 tested, 0.48% active;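 active means ranked among the strongest by inhibition in the single 10 µM screen, a fixed top-ranked set picked for dose follow-up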
# PMK inhibit: inhibitors of Streptococcus pneumoniae phosphomevalonate kinase; purified PMK, PK/LDH-coupled NADH absorbance 340 nm; inhibition, % at 10 µM; 65,000 tested, 0.49% active;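 active means top-ranked compounds by inhibition in the single 10 µM screen, taking a fixed number of the strongest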;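 further: 0% = full reaction with DMSO carrier and 100% = background rate without enzyme reaction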
# An asterisk follows results filed as active; i = inactive; / = no result given; + = active, no number.
SMILES,Autofluor 339,DPM-DC inhibit,NADH coupling,Abs 340nm,MK inhibit,PMK inhibit
CC(C)C(NS(=O)(=O)c1ccc2c3c(cccc13)C(=O)N2)C(=O)O (configuration not stated),2.2*,/,1%,1.1,2,0
CC(C)Cn1cc(C(=O)NCCCN2CCCC2=O)c2c3ccccc3n(C)c2c1=O,3.9*,i,14%,1,7,17
COC(=O)c1nonc1NCn1nnc2ccccc21,1.1,i,12%,0.98,7,29*
CCOC(=O)N1CCC(NC(=O)Cc2ccc(-n3c(=O)[nH]c4ccccc4c3=O)cc2)CC1,1.1,i,3%,1,4,7
Cn1c(C(=O)N2CCc3ccccc32)cc2c(=O)n3ccccc3nc21,1.9,i,0%,1.1,0,0
O=C(CSc1nnc(-c2cccnc2)n1-c1ccccc1)Nc1ccccn1,1,i,5%,1,6,10
Cc1ccccc1-c1nnc(-c2ccccc2)o1,1.1,i,10%,1,5,8
CCOC(=O)c1oc2nc(C)c3c(c2c1N)CC(C)(C)OC3,3.9*,/,1%,1.1,0,2
c1ccc2c(c1)nc(Nc1ccc3c(c1)OCO3)c1nnnn12,1.2,i,3%,1,0,8
COc1cc2c(cc1OC)C(c1ccccc1O)N(C1CC(=O)N(c3ccccc3)C1=O)CC2 (configuration not stated),0.98,i,3%,1,10,3
Cn1c(NCCO)nc2c(c1=O)C1(CCCCC1)Cc1ccccc1-2,2.2*,/,0%,1.1,0,0
CCn1c(=O)c(C(=O)Nc2nc3ccccc3[nH]2)c(O)c2ccccc21,2.4*,i,13%,1.1,5,15
CC(NC(=O)Nc1ccc(F)cc1F)c1ccncc1 (configuration not stated),1.1,i,5%,1.1,14,0
CCCCn1c(SCC2CCCCO2)nc2cc(S(N)(=O)=O)ccc21 (configuration not stated),1.1,i,5%,1,0,16
CC(C)N(CCc1ccncc1)C(=O)Nc1ccc(Cl)c(Cl)c1,1.1,i,5%,1.1,5,9
CCOC(=O)c1c(NC(=O)c2ccco2)sc2c1CCCCC2,2.1*,/,8%,1.1,0,15
CN(C)CCCNc1oc(-c2ccccc2)nc1C#N,2.1*,/,5%,1.1,4,5
COc1ccc(-c2cc(=O)oc3c(C)c(OCc4nn[nH]n4)ccc23)cc1,1.7,i,3%,1.2,0,7
COc1cc(NC(=O)c2cc(CC(C)C)on2)c(OC)cc1Cl,1.1,i,7%,1,57*,2
CC(C)CCNc1nc2c(cc1C#N)COC(C)(C)C2,2.2*,/,3%,1,5,0
COc1ccc(C(c2nnnn2Cc2ccc(F)cc2)N2CCN(c3ccccc3)CC2)cc1 (configuration not stated),1.1,i,8%,0.97,8,15
N#CC(c1nc2ccccc2nc1N1CCCC1)S(=O)(=O)c1ccccc1 (configuration not stated),2.3*,/,9%,1.1,12,5
CC(C)(C)c1cc(CNC2CS(=O)(=O)C[C@@H]2O)cc(C(C)(C)C)c1O (some centres not stated),1.1,i,4%,0.98,8,5
Nc1nnc(Cc2ccc(Cl)cc2)s1,0.99,i,3%,0.98,9,1
CCOc1ccc(OCC)c(NC(=O)CN2CCN(c3cccc(C)c3)CC2)c1,1.1,i,24%,1.1,71*,0
SMILES,Autofluor 339,DPM-DC inhibit,NADH coupling,Abs 340nm,MK inhibit,PMK inhibit
FC(F)(F)c1cc(-c2ccco2)nc(-n2cnc3ccccc32)n1,2.7*,i,11%,1.1,8,16
CCOC(=O)c1sc(=NC(=O)c2ccc(S(=O)(=O)N3CC(C)OC(C)C3)cc2)n(C)c1C (configuration not stated),3.9*,i,9%,1,11,17
COC(=O)c1ccc(-c2nc3ccc(C)cc3o2)cc1,3.8*,/,14%,1.1,10,17
CCOCCCn1c(=N)c(C(=O)NCc2ccc3c(c2)OCO3)cc2c(=O)n3ccccc3nc21,1.5,i,4%,1.1,1,10
CSc1nc(C2CC2)cc(-c2cccs2)c1C#N,1.2,i,3%,1,7,1
COc1ccc2[nH]c(=O)c(CN(C(=O)C3CCCO3)c3cccc(C)c3)cc2c1 (configuration not stated),2.4*,i,10%,1.1,8,6
O=C(Nc1c(-c2ccccc2)nc2ccccn12)c1ccco1,1.1,i,2%,1,5,4
COc1ccccc1N1CCN(C(=O)c2c(-c3ccccc3Cl)noc2C)CC1,1.1,i,9%,0.98,10,16
CCc1nc2ccccc2n1Cc1ccc(OC)c(OC)c1,1.1,i,1%,1,2,2
COCc1cc(C)nc(NC2CCCCC2)c1C#N,3.7*,/,4%,1.1,1,6
CCCCn1ccc(=O)c2c(C(F)(F)F)nccc21,1.1,i,4%,1.1,12,0
Cc1cccc(NC(=O)c2cc3n(n2)C(C(F)(F)F)CC(c2ccc4c(c2)OCO4)N3)c1 (configuration not stated),0.98,i,3%,0.96,0,17
CC1CCN(C(c2cc3cc4c(cc3[nH]c2=O)OCO4)c2nnnn2CC2CCCO2)CC1 (configuration not stated),3.8*,/,12%,1.1,11,12
COc1cc2c(cc1OC)-c1cc(OCc3cccnc3)nc(=O)n1CC2,2.9*,/,4%,1.1,6,10
COCCNc1cc(C)nc2c3c(C)cc(C)nc3nn12,3.8*,/,9%,1,10,8
CCOc1ccccc1C(=O)Nc1ccc2nc(N3CCN(c4ncccn4)CC3)cc(C)c2c1,2.2*,/,7%,1.1,4,9
Cc1cc(OCc2nn[nH]n2)c2c(-c3ccccc3)cc(=O)oc2c1,2*,i,2%,1.1,5,0
COc1ccc(-c2oc3ncn(CCN4CCOCC4)c(=N)c3c2-c2ccc(OC)cc2)cc1,1.5,i,6%,1.1,10,16
O=C1CC(NCc2ccc3c(c2)OCO3)C(=O)N1Cc1ccc2c(c1)OCO2 (configuration not stated),1.1,i,2%,1,0,7
CC(C)c1nc(-c2c(N)n(C)c(=O)n(C)c2=O)sc1C(=O)C(C)(C)C,1.1,i,8%,1,8,15
N#Cc1nc(-c2cccs2)oc1N1CCN(Cc2ccccc2)CC1,3.8*,/,4%,1.1,4,4
CCCOc1ccc(C2C(C(=O)OC)=CN(CCOC)C=C2C(=O)OC)cc1,2.6*,/,7%,1,7,17
Cc1cc(C)n2nc(C(=O)NCc3ccco3)nc2n1,1,i,5%,0.97,5,0

# Screening results: PubChem, SRMLSC
